Measurements: PubChem BioAssay
Values without a mark were called inactive. How the calls were made is not given here.

Molecular target: Pantothenate synthetase (Mycobacterium tuberculosis (strain ATCC 25618 / H37Rv)) (UniProt P9WIL5)
Test: Coupled enzyme confirmation of inhibitors against recombinant Mtb PanC (AID 375);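 further: 0% = full reaction with vehicle and 100% = no enzyme background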
Settings: coupled enzyme assay; at 10 µM, stronger effect = higher value

Sequence of Pantothenate synthetase (Mycobacterium tuberculosis (strain ATCC 25618 / H37Rv)) (P9WIL5 whole entry, looked up): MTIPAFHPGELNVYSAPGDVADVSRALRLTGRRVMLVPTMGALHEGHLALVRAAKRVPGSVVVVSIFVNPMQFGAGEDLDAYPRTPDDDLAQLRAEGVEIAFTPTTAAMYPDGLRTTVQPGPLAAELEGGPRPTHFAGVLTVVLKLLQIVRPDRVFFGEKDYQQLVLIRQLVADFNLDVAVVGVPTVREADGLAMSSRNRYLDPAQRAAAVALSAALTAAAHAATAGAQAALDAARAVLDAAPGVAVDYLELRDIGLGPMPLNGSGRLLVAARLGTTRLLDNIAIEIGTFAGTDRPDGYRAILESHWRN

How did the inhibition turn out when `COc1cccc(C2CC(c3ccc(C)cc3)n3nc(N)nc3N2)c1` (stereo not given) was run?
The inhibition was 15%.

With `N#CCSc1nc2c(c(C3CC=CCC3)c1C#N)CCC2` (stereo not given) as the compound, how does the inhibition read?
Its inhibition is 6%.

`O=C(Nc1cccc2ccccc12)N1CCN(c2ccccc2)CC1` was tested. Which inhibition did it give?
The inhibition was 3%.

`Cc1nc2cc(C(=O)O)ccc2n1-c1ccc(F)cc1F` was tested. Which inhibition did it give?
The inhibition was 2%.

How did the inhibition turn out when `O=C(CCn1[nH]c(=O)c2ccccc2c1=O)NCCO` was run?
The inhibition was 0%.

With `O=C1NCCCc2c1no[n+]2[O-]` as the compound, how does the inhibition read?
Its inhibition is 18%.

`CN(CC(=O)Nc1cccnc1)S(=O)(=O)c1cc(Cl)ccc1Cl` was tested. Which inhibition did it give?
The inhibition was 0%.

`COCCn1c(SCC(=O)Nc2cccc(OC)c2)nnc1-c1ccc(Cl)cc1` was tested. Which inhibition did it give?
Its inhibition is 3%.

For `O=S1(=O)C=C(Sc2nnc(-c3ccccc3)o2)c2ccccc21`, which inhibition is on record?
The inhibition was 3%.

For `COc1ccc(S(=O)(=O)NCCOc2ccccc2)cc1OC`, which inhibition is on record?
The inhibition was 0%.

With `Cc1nc2ccccc2nc1OCC(=O)Nc1cc(C(F)(F)F)ccc1N1CCOCC1` as the compound, how does the inhibition read?
The inhibition was 0%.

How did the inhibition turn out when `COc1ccccc1S(=O)(=O)n1cc(Cc2ccccc2)c(N)n1` was run?
The inhibition was 0%.

Which inhibition does the source give for `CC1CC(=O)c2cnc(NCC3CCCO3)nc2C1` (stereo not given) here?
The inhibition was 3%.

Which inhibition does the source give for `COC(=O)c1c(C#N)c(N)nc2c1CCC2` here?
The inhibition was 7%.

With `CCOC(=O)C(NC(C)=O)(NS(=O)(=O)c1ccccc1)C(F)(F)F` (stereo not given) as the compound, how does the inhibition read?
The inhibition was 2%.

With `Cc1cc(C(=O)Nc2cccnc2)no1` as the compound, how does the inhibition read?
Its inhibition is 0%.

With `Cc1ccc(-c2cn3cccnc3n2)cc1NC(=O)c1ccc(Br)o1` as the compound, how does the inhibition read?
The inhibition was 0%.

How did the inhibition turn out when `Cc1ccc(CC23CN4CCN(CC(C4)C2O)C3)c(C)c1` (stereo not given) was run?
The inhibition was 1%.

`CN(C)CCCC1(c2ccc(F)cc2)OCc2cc(C#N)ccc21` (stereo not given) was tested. Which inhibition did it give?
Its inhibition is 0%.

`CC1CCCC(NC(=O)CN2CCN(Cc3ccc(Cl)cc3)C2=O)C1C` (stereo not given) was tested. Which inhibition did it give?
The inhibition was 7%.

For `CCOC(=O)C1CCN(C(=O)Nc2ccc3snnc3c2)CC1`, which inhibition is on record?
Its inhibition is 6%.

With `Cc1cc(C)cc(Nc2ncc3c(n2)CC(c2ccco2)CC3=O)c1` (stereo not given) as the compound, how does the inhibition read?
Its inhibition is 3%.

For `CCOc1ccccc1NC(=O)CCSc1nc2n[nH]c(C)c2c(=N)n1-c1ccccc1Cl`, which inhibition is on record?
Its inhibition is 10%.

How did the inhibition turn out when `Cc1c(NC(=O)c2coc(=O)c(Br)c2)c(=O)n(-c2ccccc2)n1C` was run?
The inhibition was 7%.

`FC(F)(F)c1ccc(Sc2nnc(-c3cccs3)n2CC2CCCO2)nc1` (stereo not given) was tested. Which inhibition did it give?
The inhibition was 0%.

Which inhibition does the source give for `C=C(C)Cn1c(N2CCN(CC)CC2)nc2c1c(=O)[nH]c(=O)n2C` here?
Its inhibition is 0%.

How did the inhibition turn out when `COC(=O)CN1C(=O)C(O)(CC(=O)c2ccc(C)cc2)c2cc(Br)ccc21` (stereo not given) was run?
Its inhibition is 2%.

`C=CCn1c(SCc2ccc(C#N)cc2)nnc1-c1cccc(Cl)c1` was tested. Which inhibition did it give?
Its inhibition is 1%.

With `Cn1ccnc1C(O)c1ccco1` (stereo not given) as the compound, how does the inhibition read?
Its inhibition is 3%.

Which inhibition does the source give for `CC1(C)CC(=O)C=C(NC2CCS(=O)(=O)C2)C1` (stereo not given) here?
Its inhibition is 0%.

`COC(=O)CSc1nnc(-c2ccncc2)o1` was tested. Which inhibition did it give?
Its inhibition is 0%.

For `CC(=O)N1CCN(c2ccc(N=Cc3c(O)n(Cc4ccccc4)c(=O)[nH]c3=O)cc2)CC1`, which inhibition is on record?
Its inhibition is 0%.

Which inhibition does the source give for `O=C(CSc1nc2ccccc2nc1SCC(=O)N1CCOCC1)N1CCOCC1` here?
Its inhibition is 0%.

How did the inhibition turn out when `C=C(C)COc1ccc(-c2nc(N)ncc2-c2ccc(OC)cc2)c(O)c1` was run?
The inhibition was 2%.

With `CC1(C)Cc2c(sc3ncnc(N)c23)CO1` as the compound, how does the inhibition read?
Its inhibition is 14%.

With `Cn1c(SCc2nc3ccccc3c(=O)[nH]2)nnc1-c1ccco1` as the compound, how does the inhibition read?
The inhibition was 13%.

`Nc1ncnc2nc(Sc3ccc(Cl)cc3)[nH]c12` was tested. Which inhibition did it give?
Its inhibition is 0%.

Which inhibition does the source give for `COC(=O)c1oc2ccc(Br)cc2c1NC(C)=O` here?
The inhibition was 0%.

`NC(=O)COC(=O)c1ccc(S(=O)(=O)N2CCCCCC2)cc1` was tested. Which inhibition did it give?
Its inhibition is 0%.

With `Cc1ccc(Cl)cc1NC(=O)CSc1nnc(C)n1-c1ccccc1` as the compound, how does the inhibition read?
Its inhibition is 0%.
